# Measured values: PubChem BioAssay
# Values joined by “and” are separate entries in the source; they are usually repeats but may differ in a detail not shown here. Equal entries are not always repeated. Inconclusive results are not listed. Active and inactive are the calls of the source.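 The calls were made as follows, unless noted: active = compounds killing one labelled cell type while sparing the other, by normalised counts and ratio limits, not self-fluorescent; inactive = the rest.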 Numbered stars: 1 amine (or outer) side, 2 acyl side, 3 side chain; on linkers, the order of the positions; unused ones are H or OH. Bridge positions count the residues as written; N and C are the ends. Square brackets hold non-standard residues; d marks the D form. Peptide text beside a SMILES is read from it. * marks the point of attachment. ξ: configuration not given here. ΔAla(E,3-NHCONH2) = NC(=O)N/C=C(/N)C(=O)O; X1 = NC1=NCCC(C(N[*:1])C(=O)[*:2])N1; ξβ3hOrn = NCCCC(N)CC(=O)*; Orn = NCCC[CH](N)C(=O)O; Dap = NC[CH](N)C(=O)O
# Columns and labels:
# [1] = differential killing of epithelial or mesenchymal cells, primary screen, imaging, PC-3E GFP, TEM4-18 mCherry, co-culture (AID 1345086); details: imaging cell counts, at 1 µM; for red/green cell ratio (normalised): actives lie on both sides, counts scaled to control wells, 1 = unselective;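 as to all read-outs here: cells exposed to compound for 72 h before imaging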;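 as to red/green cell ratio (normalised): normalised mesenchymal count divided by normalised epithelial count so high means epithelial killing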
# [2] = survival rescue of mitochondrial mutant cells in low glucose, primary screen, MELAS cybrids, Rieske KO mouse fibroblasts, CellTiter-Glo (AID 1508586;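 active = mean z-score across replicates of 1.96 or higher in either the MELAS or the Rieske mutant cell line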;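 also: z relative to plate mean and SD of compound and empty wells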)
# [3] = molecular target: NAD(+) hydrolase SARM1 (Homo sapiens) (UniProt Q6SZW1); experiment: SARM1 TIR NADase inhibitors, cell lysate, NAD-Glo luminescence (AID 1508614;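 active = compound whose remaining NAD level is above about 45 nM, limit read from the data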;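 also: higher remaining NAD means stronger inhibition of SARM1 NADase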); details: SAM-TIR HEK293T lysate NADase, at 1 µM, stronger effect = higher value
# [4] = liver-stage malaria parasite growth inhibition, primary screen, cell-based, HepG2, luciferase luminescence, HepG2 viability (AID 624349; in the data active = parasite load remaining mostly below about 12%, no sharp cut-off; inactive = mostly above about 10%;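 also: 100% = mean of DMSO negative control wells on the same plate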); details: P. berghei liver stage in HepG2, luciferase luminescence, concentration not given here; parasite load remaining: stronger effect = lower value; viability: measured here: HepG2 viability without parasites
# [5] = sensitizers of A549 cells to miR-34 induction, primary screen, imaging, A549 dox-inducible miR-34, nuclei and caspase counts (AID 1347080;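 active = compounds whose cell count with miR-34 switched on is under 0.7 times the count with it off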); details: A549 miR-34 inducible, Hoechst nuclei count, 48 h
# [6] = modifiers of HSF1 nuclear foci, imaging, Selleck Cancer Library (AID 1347162; in the data active = plate-normalised HSF1 focus index below about 0.46); details: human cells, at 10 µM; SSMD: measured here: HSF1 foci SSMD mean; cell count: measured here: cell number; plate-normalised HSF1 focus index: stronger effect = lower value
# [7] = phospholipid biosynthesis inhibitors in animal cells, primary screen, cell-based, LOPAC library, screen 4 (AID 1347384; call rule not given here); details: phospholipid biosynthesis inhibition screen, at 10 µM
# [8] = molecular target: Mitogen-activated protein kinase 7 (Homo sapiens) (UniProt Q13164); experiment: ERK5 transactivation activators in reporter cells, primary screen, cell-based, HTS (AID 1508626;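 active = luciferase signal above three times the same-plate solvent-only control wells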;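 also: luciferase driven by Gal4-ERK5 fusion binding five Gal4 sites before minimal TATA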); details: HeLa Gal4-ERK5 transactivation, 18 h, at 5 µM, stronger effect = higher value
# [9] = molecular target: ATP-dependent translocase ABCB1 (Homo sapiens) (UniProt P08183); experiment: MDR1 (ABCB1) efflux transporter inhibition, cell-based (AID 377; in the data active = fluorescence slope change above about 50%); details: MDR1-expressing cells, fluorescent substrate accumulation slope; stronger effect = higher value; concentration not given here
# [10] = antimalarial activity against Dd2 strain (AID 2302;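 active = growth inhibition above 50% at the single 2 µM test dose, taken to imply half-maximal potency below 2 µM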;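 also: 0% = DMSO untreated growth and 100% = chloroquine plus artemisinin killed control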); details: P. falciparum Dd2 in RBCs, LDH growth readout, 72 h; at 2 µM; stronger effect = higher value
# [11] = HepG2 cytotoxicity, primary screen, cytotoxicity control for P. falciparum antimalarial project, cell-based, ATP luminescence (AID 2303;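 active = inhibition above 50%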;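 also: 0% = DMSO wells and 100% = digitonin-killed cells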); details: HepG2 viability, 24-48 h, at 10 µM, stronger effect = higher value
# [12] = molecular target: L-lactate dehydrogenase (Plasmodium falciparum (isolate CDC / Honduras)) (UniProt Q27743); experiment: PfLDH activity inhibition – cell lysate, 3D7 strain, counter-screen for P. falciparum growth inhibition project (AID 2304; call rule not given here;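 also: 0% = vehicle and 100% = reference inhibitor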); details: P. falciparum 3D7 crude extract, LDH APAD/NBT absorbance; at 2 µM; stronger effect = higher value
# [13] = inhibition of 3D7 malaria parasite growth – strain 3D7 (AID 2306; call rule not given here;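 also: 0% = DMSO wells and 100% = chloroquine plus artemisinin control wells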); details: P. falciparum 3D7 erythrocytic growth, LDH absorbance, 72 h; at 2 µM; stronger effect = higher value
# [14] = hESC survival regulators, cell-based (AID 493140; call rule not given here;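 also: cells exposed to compounds for four days before counting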); details: human embryonic stem cell survival screen; stronger effect = higher value
# [15] = viability rescue of complex I mutant cybrids, primary screen, cell-based, galactose medium, ATP luminescence (AID 1645843;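 active = z-score of at least 1.8 in each of two replicates, scored against plate mean and spread of sample wells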;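 also: positive z means more ATP and so rescue of galactose-driven cybrid death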); details: complex I mutant cybrid cells, 72 h, stronger effect = higher value
# [16] = measured here: epithelial PC-3E GFP cell survival
# [17] = measured here: mesenchymal TEM4-18 mCherry cell survival
# [18] = MELAS cybrid survival, CellTiter-Glo 48 h, stronger effect = higher value
# [19] = Rieske KO mouse fibroblast survival, CellTiter-Glo 72 h
# [20] = stronger effect = lower value, cell number ratio, induced over uninduced
# [21] = measured here: relative caspase fold change +Dox/-Dox
# [22] = measured here: total cells with miR-34 induction, stronger effect = lower value
# [23] = measured here: total cells without miR-34 induction
# Chain of NAD(+) hydrolase SARM1 (Homo sapiens) (Q6SZW1 whole entry, looked up): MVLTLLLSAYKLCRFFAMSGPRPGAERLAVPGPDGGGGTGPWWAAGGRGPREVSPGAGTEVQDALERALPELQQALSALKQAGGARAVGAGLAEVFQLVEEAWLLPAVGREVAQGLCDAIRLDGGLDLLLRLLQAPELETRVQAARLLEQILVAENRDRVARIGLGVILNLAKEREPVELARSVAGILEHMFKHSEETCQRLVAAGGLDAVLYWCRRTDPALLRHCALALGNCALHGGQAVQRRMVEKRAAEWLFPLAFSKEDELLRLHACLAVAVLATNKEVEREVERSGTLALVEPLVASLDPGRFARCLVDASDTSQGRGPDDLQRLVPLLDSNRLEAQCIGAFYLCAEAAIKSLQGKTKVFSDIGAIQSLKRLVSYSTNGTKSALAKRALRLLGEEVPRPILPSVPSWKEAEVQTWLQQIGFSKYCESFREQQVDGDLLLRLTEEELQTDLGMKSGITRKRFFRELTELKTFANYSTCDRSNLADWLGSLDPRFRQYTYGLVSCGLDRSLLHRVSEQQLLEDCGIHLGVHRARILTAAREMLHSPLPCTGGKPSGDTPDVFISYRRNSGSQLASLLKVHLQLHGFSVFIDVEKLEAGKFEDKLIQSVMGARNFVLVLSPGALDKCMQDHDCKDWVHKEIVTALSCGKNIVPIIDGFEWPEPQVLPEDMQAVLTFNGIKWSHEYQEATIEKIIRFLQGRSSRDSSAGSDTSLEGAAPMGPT
# Chain of Mitogen-activated protein kinase 7 (Homo sapiens) (Q13164 whole entry, looked up, the tested form may be a part): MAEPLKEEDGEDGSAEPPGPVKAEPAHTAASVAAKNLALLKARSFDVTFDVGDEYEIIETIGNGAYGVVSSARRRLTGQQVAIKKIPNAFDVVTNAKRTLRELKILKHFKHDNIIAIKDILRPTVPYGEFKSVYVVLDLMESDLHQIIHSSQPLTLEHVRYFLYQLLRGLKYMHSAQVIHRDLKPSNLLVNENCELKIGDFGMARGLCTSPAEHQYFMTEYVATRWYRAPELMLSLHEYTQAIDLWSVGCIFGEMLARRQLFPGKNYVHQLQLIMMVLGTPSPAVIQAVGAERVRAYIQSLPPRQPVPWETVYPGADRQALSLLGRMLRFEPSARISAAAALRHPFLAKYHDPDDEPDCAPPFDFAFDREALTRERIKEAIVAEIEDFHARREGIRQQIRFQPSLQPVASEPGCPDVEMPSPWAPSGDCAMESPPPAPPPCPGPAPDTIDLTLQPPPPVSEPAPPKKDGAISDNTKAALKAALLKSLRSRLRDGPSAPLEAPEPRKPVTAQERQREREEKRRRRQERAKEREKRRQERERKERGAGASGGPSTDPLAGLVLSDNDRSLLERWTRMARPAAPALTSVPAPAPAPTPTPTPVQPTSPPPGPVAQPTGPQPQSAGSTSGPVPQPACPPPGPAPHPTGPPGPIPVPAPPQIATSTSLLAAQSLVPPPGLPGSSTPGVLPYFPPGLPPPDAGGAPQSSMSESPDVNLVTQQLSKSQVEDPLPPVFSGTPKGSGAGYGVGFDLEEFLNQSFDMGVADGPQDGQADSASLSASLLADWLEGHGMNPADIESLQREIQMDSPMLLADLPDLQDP
# Chain of L-lactate dehydrogenase (Plasmodium falciparum (isolate CDC / Honduras)) (Q27743 whole entry, looked up): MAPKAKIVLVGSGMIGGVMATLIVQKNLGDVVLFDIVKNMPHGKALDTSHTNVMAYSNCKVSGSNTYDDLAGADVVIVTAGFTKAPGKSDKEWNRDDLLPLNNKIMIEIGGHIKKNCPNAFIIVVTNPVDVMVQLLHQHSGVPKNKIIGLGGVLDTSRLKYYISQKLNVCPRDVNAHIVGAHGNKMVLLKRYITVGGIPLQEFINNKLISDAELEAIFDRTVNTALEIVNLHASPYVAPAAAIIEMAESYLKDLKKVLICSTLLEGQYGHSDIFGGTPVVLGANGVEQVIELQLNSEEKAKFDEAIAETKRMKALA
# Chain of ATP-dependent translocase ABCB1 (Homo sapiens) (P08183 whole entry, looked up): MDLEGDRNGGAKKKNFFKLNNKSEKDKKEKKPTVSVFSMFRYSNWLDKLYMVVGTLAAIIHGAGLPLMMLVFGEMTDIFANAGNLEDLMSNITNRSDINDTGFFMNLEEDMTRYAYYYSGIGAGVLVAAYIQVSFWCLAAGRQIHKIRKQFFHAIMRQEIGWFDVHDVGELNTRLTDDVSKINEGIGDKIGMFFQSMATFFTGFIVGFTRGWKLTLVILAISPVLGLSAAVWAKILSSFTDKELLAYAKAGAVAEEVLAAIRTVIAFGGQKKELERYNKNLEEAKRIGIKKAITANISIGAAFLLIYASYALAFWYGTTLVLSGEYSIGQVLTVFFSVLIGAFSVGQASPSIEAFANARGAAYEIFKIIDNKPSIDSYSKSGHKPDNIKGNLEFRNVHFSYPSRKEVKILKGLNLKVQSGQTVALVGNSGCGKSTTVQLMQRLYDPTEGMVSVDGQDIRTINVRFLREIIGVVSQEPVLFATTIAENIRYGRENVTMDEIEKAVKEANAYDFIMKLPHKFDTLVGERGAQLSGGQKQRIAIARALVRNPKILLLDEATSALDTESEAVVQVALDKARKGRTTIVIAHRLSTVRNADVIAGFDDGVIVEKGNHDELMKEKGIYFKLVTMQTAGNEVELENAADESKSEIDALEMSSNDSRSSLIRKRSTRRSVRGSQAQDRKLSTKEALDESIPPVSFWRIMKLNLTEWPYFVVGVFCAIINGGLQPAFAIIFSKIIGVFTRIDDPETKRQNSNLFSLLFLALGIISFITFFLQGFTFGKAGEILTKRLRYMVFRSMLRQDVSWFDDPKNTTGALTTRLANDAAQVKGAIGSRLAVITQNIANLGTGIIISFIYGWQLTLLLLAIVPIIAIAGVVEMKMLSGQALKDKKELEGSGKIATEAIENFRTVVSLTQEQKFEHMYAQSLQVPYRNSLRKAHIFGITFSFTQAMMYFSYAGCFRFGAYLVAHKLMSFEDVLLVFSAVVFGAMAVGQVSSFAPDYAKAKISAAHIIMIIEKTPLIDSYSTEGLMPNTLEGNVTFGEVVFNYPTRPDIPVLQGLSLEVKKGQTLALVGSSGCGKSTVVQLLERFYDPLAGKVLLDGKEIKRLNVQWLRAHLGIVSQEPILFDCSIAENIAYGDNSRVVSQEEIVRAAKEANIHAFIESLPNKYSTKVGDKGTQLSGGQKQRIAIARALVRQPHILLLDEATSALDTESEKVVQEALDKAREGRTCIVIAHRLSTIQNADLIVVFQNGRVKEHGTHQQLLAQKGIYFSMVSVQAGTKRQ
smiles,measurement,setting,value
C[C@H](N[C@@H](CCc1ccccc1)C(=O)O)C(=O)N1CCC[C@H]1C(=O)O,red/green cell ratio (normalised),[1],0.88 (inactive)
same,normalised cell number,[1]; [16],1.17
same,normalised cell number,[1]; [17],1.03
same,z-score,[2]; [18],0.249 (inactive)
same,z-score,[2]; [19],-0.206
CC(C)(C)NC[C@H](O)COc1ccccc1C1CCCC1,red/green cell ratio (normalised),[1],1.04 (inactive)
same,normalised cell number,[1]; [16],1.13
same,normalised cell number,[1]; [17],1.17
same,remaining NAD,[3],10 nM (inactive)
CC(C)(C)NCC(O)COc1cccc2c1CCCC2=O (stereo not drawn),parasite load remaining,[4],76.4% (inactive)
same,viability,[4],103%
same,red/green cell ratio (normalised),[1],1.02 (inactive)
same,normalised cell number,[1]; [16],1.01
same,normalised cell number,[1]; [17],1.03
same,fold change,[5]; [20],0.83 (inactive)
same,fold change,[5]; [21],2.71
same,cell count,[5]; [22],11300
same,cell count,[5]; [23],13600
CCCCC(=O)O[C@]1(C(=O)CO)CCC2C3CCC4=CC(=O)CC[C@]4(C)C3[C@@H](O)C[C@@]21C (stereo partly drawn),parasite load remaining,[4],79% (inactive)
same,viability,[4],98.3%
same,red/green cell ratio (normalised),[1],1.41 (inactive)
same,normalised cell number,[1]; [16],0.69
same,normalised cell number,[1]; [17],0.97
same,fold change,[5]; [20],0.833 (inactive)
same,fold change,[5]; [21],3.05
same,cell count,[5]; [22],7620
same,cell count,[5]; [23],9140
CC(C)(C)NC(=O)[C@H]1CCC2C3CCC4NC(=O)C=C[C@]4(C)C3CC[C@@]21C (stereo partly drawn),parasite load remaining,[4],30.5% (inactive)
same,viability,[4],97.9%
same,red/green cell ratio (normalised),[1],1.12 (inactive)
same,normalised cell number,[1]; [16],0.62
same,normalised cell number,[1]; [17],0.69
same,fold change,[5]; [20],0.895 (inactive)
same,fold change,[5]; [21],2.7
same,cell count,[5]; [22],11000
same,cell count,[5]; [23],12300
CCC(C)C(=O)O[C@H]1C[C@H](O)C=C2C=C[C@H](C)[C@H](CC[C@@H](O)C[C@@H](O)CC(=O)O)C21 (stereo partly drawn),parasite load remaining,[4],152% (inactive) and 58.6% (inactive)
same,viability,[4],84.1% and 191%
same,red/green cell ratio (normalised),[1],0.96 (inactive)
same,normalised cell number,[1]; [16],1.19
same,normalised cell number,[1]; [17],1.14
same,fold change,[5]; [20],0.861 (inactive)
same,fold change,[5]; [21],5.53
same,cell count,[5]; [22],11700
same,cell count,[5]; [23],13500
CC(=O)O[C@@]12CO[C@@H]1C[C@H](O)[C@@]1(C)C(=O)[C@H](O)C3=C(C)[C@@H](OC(=O)[C@H](O)[C@@H](NC(=O)OC(C)(C)C)c4ccccc4)C[C@@](O)([C@@H](OC(=O)c4ccccc4)C12)C3(C)C (stereo partly drawn),red/green cell ratio (normalised),[1],1.12 (inactive)
same,normalised cell number,[1]; [16],0.16
same,normalised cell number,[1]; [17],0.18
same,SSMD,[6],1.92
same,cell count,[6],6830
same,plate-normalised HSF1 focus index,[6],1.1 (inactive)
CO/N=C(/C(=O)N[C@@H]1C(=O)N2C(C(=O)O)=C(CSc3nc(=O)c(O)nn3C)CS[C@H]12)c1csc(N)n1,parasite load remaining,[4],147% (inactive) and 79.9% (inactive) and 62.4% (inactive)
same,viability,[4],82.1% and 106% and 101%
same,red/green cell ratio (normalised),[1],1.22 (inactive)
same,normalised cell number,[1]; [16],1.02
same,normalised cell number,[1]; [17],1.24
same,fold change,[5]; [20],0.888 (inactive)
same,fold change,[5]; [21],3.26
same,cell count,[5]; [22],11700
same,cell count,[5]; [23],13200
CC(C)(Oc1ccc(C(=O)c2ccc(Cl)cc2)cc1)C(=O)O,red/green cell ratio (normalised),[1],1.11 (inactive)
same,normalised cell number,[1]; [16],1.09
same,normalised cell number,[1]; [17],1.21
same,remaining NAD,[3],10 nM (inactive)
O=C1[C@H](CCC(O)c2ccc(F)cc2)[C@@H](c2ccc(O)cc2)N1c1ccc(F)cc1 (stereo partly drawn),parasite load remaining,[4],127% (inactive) and 58.1% (inactive)
same,viability,[4],82.3% and 90.7%
same,red/green cell ratio (normalised),[1],1.19 (inactive)
same,normalised cell number,[1]; [16],0.87
same,normalised cell number,[1]; [17],1.03
same,fold change,[5]; [20],0.905 (inactive)
same,fold change,[5]; [21],1.79
same,cell count,[5]; [22],11700
same,cell count,[5]; [23],12900
"NCCCC(N)CC(=O)NCC1NC(=O)C(CO)NC(=O)C(N)CNC(=O)C(C2CCN=C(N)N2)NC(=O)/C(=C\NC(N)=O)NC1=O (stereo not drawn) (H-[Dap]S[Dap](ξβ3hOrn)[ΔAla(E,3-NHCONH2)][X1]; lactam 1-C; configuration not given here)",parasite load remaining,[4],84% (inactive) and 54.2% (inactive)
same,viability,[4],74.9% and 94.9%
same,red/green cell ratio (normalised),[1],0.98 (inactive)
same,normalised cell number,[1]; [16],1.11
same,normalised cell number,[1]; [17],1.09
same,fold change,[5]; [20],0.856 (inactive)
same,fold change,[5]; [21],1.07
same,cell count,[5]; [22],11300
same,cell count,[5]; [23],13200
C=C(NC(=O)C(=C)NC(=O)c1csc(C2=NC3c4csc(n4)C4NC(=O)c5csc(n5)C(C(C)(O)C(C)O)NC(=O)C5CSC(=N5)C(=CC)NC(=O)C(C(C)O)NC(=O)c5csc(n5)C3(CC2)NC(=O)C(C)NC(=O)C(=C)NC(=O)C(C)NC(=O)C(C(C)CC)NC2C=Cc3c(C(C)O)cc(nc3C2O)C(=O)OC4C)n1)C(N)=O (stereo not drawn),parasite load remaining,[4],64.9% (inactive) and 23.2% (inactive)
same,viability,[4],75.8% and 108%
same,red/green cell ratio (normalised),[1],0.94 (inactive)
same,normalised cell number,[1]; [16],0.8
same,normalised cell number,[1]; [17],0.75
same,fold change,[5]; [20],0.829 (inactive)
same,fold change,[5]; [21],1.94
same,cell count,[5]; [22],9190
same,cell count,[5]; [23],11100
COCC1=C(C(=O)OC(C)OC(=O)OC(C)C)N2C(=O)[C@@H](NC(=O)/C(=N/OC)c3csc(N)n3)[C@H]2SC1 (stereo partly drawn),parasite load remaining,[4],42.3% (inactive)
same,viability,[4],194%
same,red/green cell ratio (normalised),[1],1.05 (inactive)
same,normalised cell number,[1]; [16],0.94
same,normalised cell number,[1]; [17],0.99
same,fold change,[5]; [20],0.924 (inactive)
same,fold change,[5]; [21],3.66
same,cell count,[5]; [22],12100
same,cell count,[5]; [23],13100
CC(C)CC1NC(=O)C(CCCN)NC(=O)C(C(C)C)NC(=O)C2CCCN2C(=O)C(Cc2ccccc2)NC(=O)C(CC(C)C)NC(=O)C(CCCN)NC(=O)C(C(C)C)NC(=O)C2CCCN2C(=O)C(Cc2ccccc2)NC1=O (stereo not drawn) (cyclo(FPV[Orn]LFPV[Orn]L); configuration not given here),parasite load remaining,[4],-0.175% (inactive)
same,viability,[4],12.4%
same,red/green cell ratio (normalised),[1],0.94 (inactive)
same,normalised cell number,[1]; [16],0.39
same,normalised cell number,[1]; [17],0.37
same,fold change,[5]; [20],0.889 (inactive)
same,fold change,[5]; [21],1.03
same,cell count,[5]; [22],2080
same,cell count,[5]; [23],2340
CC(C)=CCC/C(C)=C/COc1ccc2ccc(=O)oc2c1,red/green cell ratio (normalised),[1],1.07 (inactive)
same,normalised cell number,[1]; [16],0.93
same,normalised cell number,[1]; [17],0.99
same,outcome,[7],inactive
same,luciferase signal,[8],76 AU (inactive)
CN(Cc1cnc2nc(N)nc(N)c2n1)c1ccc(C(=O)NC(CCC(=O)O)C(=O)O)cc1 (stereo not drawn),fluorescence slope change,[9],-5.4% (inactive)
same,growth inhibition,[10],66% (active)
same,inhibition,[11],65% (active)
same,inhibition,[12],-1% (inactive)
same,growth inhibition,[13],91% (active)
same,survival,[14],10.7 (inactive)
same,red/green cell ratio (normalised),[1],0.89 (inactive)
same,normalised cell number,[1]; [16],1.15
same,normalised cell number,[1]; [17],1.02
same,z-score,[2]; [18],-0.53 (inactive) and 1.15 (inactive)
same,z-score,[2]; [19],0.183 and -0.283
same,remaining NAD,[3],10 nM (inactive)
same,luciferase signal,[8],32 AU (inactive)
same,z-score,[15],-1.2 (inactive)
